From PubChem
PolyA inhibitor: polyadenylation inhibitors in yeast reporter cells, primary screen, luminescence, S. cerevisiae | S. cerevisiae SKY197-pL101 polyadenylation reporter, beta-gal luminescence; efflux-impaired pdr1/pdr3 knockout yeast; score 100 = 6 SD above DMSO | hit rate 0.02% among 300,000 | activity score, % at 12 µM | AID 1875, 2009;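 active = lowest replicate activity score at least 50, where 100 means six control SD above control mean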;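 note: yeast exposed to compound for 9 h at 30 °C; higher score means more reporter readthrough which indicates perturbed polyadenylation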
CaV13 FRET inh: Disruptors of the CACNA1D IQ motif to Ca2+-dependent inactivation inhibitor domain association, primary screening, Förster resonance energy transfer in intact living …; HEK cells, CFP/YFP FRET ICDI-IQ, plate reader, 10 min; percent FRET-ratio fall versus neutral wells; inhibition, % at 12.3 µM; AID 743397; hit rate 0.098% among 340,000;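 active = mean replicate inhibition of at least 30% and at least 1% of replicates passing that level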;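 note: 0% = median of the neutral control wells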
ALR H2O2 inh: inhibitors of human ALR sulfhydryl oxidase, primary screen, biochemical, H2O2 detection, HRP-luminol luminescence, single point. purified ALR, DTT oxidation. hit rate 3.8% among 290,000. AID 485317, 2010. inhibition, % (concentration not given with the values);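 active = mean replicate inhibition above about 79%, with every replicate also reaching it, limit read from the data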
IDE act: human IDE activators in live cells, primary screen, fluorescence polarization, HEK cells, FAbeta-B substrate | AID 493087, 2011 | Insulin-degrading enzyme (Homo sapiens), P14735 | hit rate 0.073% among 340,000 | activation, % at 5.96 µM | FAbeta-B cleavage; 0% vehicle, 100% cell-free pure enzyme wells;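 active = activation above the mean of all tested compounds plus 3 SD, set per screening campaign, cut at about 17% in these data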
IDE inh: human IDE inhibitors in live cells, primary screen, fluorescence polarization, HEK cells, FAbetaB substrate. Insulin-degrading enzyme (Homo sapiens), P14735. FAbetaB cleavage. inhibition, % at 5.59 µM. hit rate 0.41% among 320,000;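 active = percent inhibition above the average of all tested compounds plus 3 SD, set per screening campaign, cut at about 16% in these data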;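 note: IDE supplied by intact live HEK cells; FP after avidin binding of uncleaved biotin substrate so inhibition keeps polarization high; 0% = DMSO wells and 100% = 60 µM reference IDE inhibitor Ii1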
PfM18AAP inh: PfM18AAP inhibitors, malaria aminopeptidase, primary screen, biochemical, QFRET, recombinant enzyme | M18 aspartyl aminopeptidase (Plasmodium falciparum 3D7) | H-Glu-NHMec fluorogenic cleavage | inhibition, % at 7.35 µM | hit rate 1.2% among 290,000 | AID 1822, 2009;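 active = inhibition above the campaign mean inhibition over all tested compounds plus 3 SD, cut at about 28% in these data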;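 note: 0% = plate median of test compound wells and 100% = 2 mM ZnCl2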
Active calls of the source: *; nt = no result given. An excerpt weighted towards active compounds, which were near 4.1% of everything screened.

SMILES | PolyA inhibitor | CaV13 FRET inh | ALR H2O2 inh | IDE act | IDE inh | PfM18AAP inh
CN(C)c1ccccc1C(=O)N1CCC(n2nccc2NC(=O)C2CC2)CC1 | -12 | -4 | 4 | 6 | 1 | -5
Cc1ccc(-c2n[nH]c(=S)n2/N=C/c2c(C)[nH]n(-c3ccccc3)c2=O)cc1 | -1 | -5 | 98* | 9 | 4 | 21
O=C(Nc1cc([N+](=O)[O-])ccc1O)c1ccc2c(c1)C(=O)N(Cc1ccco1)C2=O | -13 | -5 | 98* | -5 | 0 | -2
Cc1cc(N2CCOCC2)n2ncc(-c3ccc(Cl)cc3)c2n1 | -18 | -12 | -2 | -1 | -2 | 3
S=c1[nH]nc(-c2ccncc2)n1CC1CCCO1 (centres undefined) | -4 | nt | 93* | -3 | 3 | 19
CC(C)c1ccc(Oc2cccc(C(=O)/C(C#N)=C/N(C)C)c2)cc1 | 3 | -4 | 98* | 5 | 5 | 14
OC1CCNC(=S)N1c1ccccc1 (centres undefined) | 2 | 7 | -6 | 1 | -2 | 2
CCOc1ccc(CNc2ccc3c(c2)ncn3C(C)(C)C)cc1 | -1 | -4 | 68 | 5 | 0 | 6
Cc1ccc(S(=O)(=O)Nc2ncc(C(F)(F)F)cc2Cl)cc1 | 11 | -3 | 3 | 4 | 1 | -14
O=C(Nc1nnc([C@@H]2C[C@H](O)[C@@H](CO)O2)s1)Nc1ccc(F)cc1F | nt | -5 | nt | nt | nt | nt
CC(C)=NNc1cc([N+](=O)[O-])cc2c1C(=O)N(C)S2=O (centres undefined) | 2 | -2 | -15 | -5 | 4 | 30*
COc1cccc(NC(=O)CSc2c3c(nc4ccccc24)CCCC3)c1 | -1 | -6 | 99* | -3 | 5 | 9
O=C(O)c1ccccc1C(=O)Nc1ccc(-c2csc(-c3ccccc3)n2)cc1 | -30 | -5 | 99* | 1 | 8 | -12
CC(CN1CCN(c2ccccc2)CC1)c1ccccc1 (centres undefined) | 6 | -7 | 98* | 3 | -2 | 1
C/C(CCc1ccccc1)=N/NC(=O)C(=O)NC(C)c1ccccc1 (centres undefined) | -2 | -2 | -2 | 2 | -3 | 2
COc1cc(/C=N/N2CCCCC2)cc(OC)c1O | 15 | -4 | 99* | -1 | -6 | 27
Cn1c(N)cc(=O)n(Cc2ccccc2)c1=O | 0 | -11 | 99* | -1 | 0 | 1
COc1c2ccoc2nc2c(OC)c(O)ccc12 | -27 | nt | 99* | 4 | 3 | 6
CCOC(=O)c1sc(N)c(C#N)c1CSc1nnc(C2CCCCC2)n1N | 4 | -5 | nt | -3 | 11 | 11
O=C(C1CCC(Cn2c(=S)[nH]c3ccccc3c2=O)CC1)N1CCN(c2ccccc2)CC1 (centres undefined) | -15 | -6 | nt | 4 | 3 | 3
COc1ccc(C2SCC(=O)N2c2c(C)n(C)n(-c3ccccc3)c2=O)cc1OC (centres undefined) | 67* | -9 | -4 | 0 | 1 | 5
O=S(=O)(Nc1nc2ccccc2[nH]1)c1ccc2ccccc2c1 | -3 | nt | -12 | 6 | -4 | -6
Cc1ccc(C(=O)c2ccc([N+](=O)[O-])cc2)cc1 | -8 | -7 | -5 | -2 | 5 | 11
O=C(O)CCC1c2cc3c4cc2OC2Oc5cc6c(cc51)C(CCC(=O)O)c1cc5c7cc1OC(O6)c1cc6cc(c1)Oc1cc(cc(C(=O)O)c1)Oc1cc8cc(c1)C(Oc1cc(c(cc1C5CCC(=O)O)C3CCC(=O)O)OC(O4)c1cc(cc(c1)Oc1cc(cc(C(=O)O)c1)O8)Oc1cc(cc(C(=O)O)c1)Oc1cc(cc2c1)Oc1cc(cc(C(=O)O)c1)O6)O7 (centres undefined) | 13 | nt | 98* | nt | -4 | nt
CCN(CC)c1ccc(/C=N/NC(=O)c2ccc3c(c2)OCCO3)cc1 | 14 | -11 | nt | -2 | nt | 8
SMILES | PolyA inhibitor | CaV13 FRET inh | ALR H2O2 inh | IDE act | IDE inh | PfM18AAP inh
C=CC[n+]1c(-c2ccc(C)cc2)csc1Nc1c(C)n(C)n(-c2ccccc2)c1=O | -13 | -4 | 99* | 4 | 0 | -6
Cc1nc2cc(C(=O)N3CCN(C)CC3)ccc2n1C | -8 | -19 | 8 | 10 | nt | 5
CCNC(=O)Nc1ccc(-n2nc(C)c(C(=O)OCC)c2C)nc1 | -25 | 12 | -17 | -2 | 3 | 1
NC(=O)C1(c2ccccc2)CCC(=O)N1c1ccccc1 (centres undefined) | 1 | -5 | -4 | -2 | -5 | 2
COC(=O)c1sc(NC(=O)CSc2nc3cccnc3n2C2CCCCC2)nc1C | 0 | -4 | -5 | 1 | 2 | -8
N#C/C(=C\c1cccnc1)C(=O)Nc1ccc(Cl)cc1 | 1 | -10 | 98* | 4 | 0 | 5
Cc1ccc(C(=O)NN2CCOCC2)cc1 | 1 | -4 | 98* | 0 | 6 | -1
CCc1ccc(NC(=S)NC2CC3CCCC(C2)N3Cc2cccs2)cc1 (centres undefined) | 3 | -7 | 5 | -1 | -7 | -12
Cc1c(N)cccc1N | nt | nt | 86* | 1 | -1 | nt
N#Cc1ccc(C(=O)Nc2cccc3ccccc23)c(F)c1 | 8 | -21 | 3 | -1 | 8 | -9
Cc1ccc(C)c(Nc2ncnc3nc[nH]c23)c1 | 24 | -7 | -1 | 8 | 1 | -1
O=C(N/N=C/c1ccccc1)C(O)c1ccccc1 (centres undefined) | -12 | -5 | -10 | 6 | 2 | -1
COc1ccccc1NCCC(=O)OCC(=O)NC1CCCCC1 | -3 | -4 | 99* | 0 | -1 | 23
CCCc1c(C(=O)NNc2ccccc2OC)cnn1-c1ccccc1 | -9 | -15 | 88* | -2 | 9 | 17
Cc1oc(-c2ccc(Cl)cc2)nc1CS(=O)CC(=O)NC(C)c1ccccc1 (centres undefined) | -9 | -3 | 98* | -3 | -5 | -13
CCC(C)(C)NC(=O)/C=C/c1ccccc1[N+](=O)[O-] | 12 | nt | 95* | 4 | 3 | 2
CC1Sc2ccc(C(=O)Nc3ccc(S(=O)(=O)N(C)C)cc3)cc2NC1=O (centres undefined) | -10 | -16 | 98* | -2 | 2 | nt
CCN(CC(=O)Nc1c(F)cccc1F)C(=O)C1CCN(S(=O)(=O)c2ccc(C)cc2C)CC1 | 11 | -3 | 0 | 2 | -2 | nt
CC(=O)Nc1ccc2c(c1)NC(=O)CC2 | 14 | -7 | -8 | -3 | 2 | 5
COc1cccc(-c2cc(C(F)(F)F)n3nc(N)nc3n2)c1 | -3 | -1 | 95* | -1 | 5 | 3
COc1ccc(S(=O)(=O)N/N=C(/C)c2ccncc2)c(OC)c1 | 20 | -4 | 81* | 4 | -2 | 5
